Bioassay records as filed in PubChem BioAssay.
The list is not random: actives were taken first. Their share in the collection is about 3.7%.
NOTCH ag – agonists of NOTCH signaling; NOTCH signaling luciferase reporter cells, luminescence; activation, % at 2.5 µM; 15,000 tested, 0.4% active; AID 434982; in the data active = activation above about 2.2%
OPRK1 antag MB – OPRK1 (human) antagonism, Maybridge screen; OPRK1 cells, antagonist mode, fluorescence readout; inhibition, % at 9 µM; 16,000 tested, 0.4% active; in the data active = inhibition above about 50%
Target sequence (P41145 whole entry, looked up): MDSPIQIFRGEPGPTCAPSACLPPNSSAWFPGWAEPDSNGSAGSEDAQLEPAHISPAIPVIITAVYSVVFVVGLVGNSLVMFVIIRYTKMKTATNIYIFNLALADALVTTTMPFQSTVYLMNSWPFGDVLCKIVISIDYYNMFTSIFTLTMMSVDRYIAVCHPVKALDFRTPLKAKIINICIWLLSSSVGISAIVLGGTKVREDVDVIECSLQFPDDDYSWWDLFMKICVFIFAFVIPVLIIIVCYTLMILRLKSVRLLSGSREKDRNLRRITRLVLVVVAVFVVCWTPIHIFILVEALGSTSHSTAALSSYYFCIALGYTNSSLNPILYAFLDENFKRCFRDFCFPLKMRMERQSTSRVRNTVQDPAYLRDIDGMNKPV
Luminol counter – luminol signal inhibition, Nox1 inhibitor counter-screen. HRP/luminol/H2O2 chemiluminescence counterscreen. inhibition, % at 6.7 µM. 16,000 tested, 0.4% active. AID 1823; note: reference of the scale not given here
Nox1 inh – inhibitors of human NADPH oxidase 1 (Nox1); AID 1792; inhibition, % at 6.7 µM; Q9Y5S8; HT29 cells, luminol chemiluminescence ROS; 16,000 tested, 0.81% active
TLR4-MyD88 inh – inhibitors of human TLR4-MyD88 binding; inhibition, % at 10 µM; 16,000 tested, 0.06% active; Cell-based TLR4-MyD88 binding inhibition assay; in the data active = inhibition above about 45%
S1P1 ag – S1P1 (human) receptor agonism. AID 1044. activation, % at 4.5 µM. 16,000 tested, 1.5% active. S1P1 agonist cell-based reporter assay; in the data active = activation above about 80%
* hit, by the source's call; . = no result shown. Cut-off read from the data, not from the text of the source, unless noted: active = inhibition above about 75%; inactive = the rest.

SMILES | NOTCH ag | OPRK1 antag MB | Luminol counter | Nox1 inh | TLR4-MyD88 inh | S1P1 ag
N/C(=N/OC(=O)c1ccno1)c1ccc(C(F)(F)F)cc1 | -1 | 6 | 1 | -77 | 9 | 19
Cc1cc(C)c2c(N)c(C(=O)N/N=C/c3ccc(OCc4ccccc4)cc3)sc2n1 | -1 | -7 | 0 | 7 | -19 | -8
Cn1c(=O)c2c3nc4ccccc4cc3c(=O)n(C)c2n(C)c1=O | 0 | 11 | -7 | 5 | -1 | 10
N/C(=N\NC(=O)c1cccc(C(F)(F)F)c1)c1cnccn1 | 0 | 22 | 1 | -43 | 2 | -8
O=[N+]([O-])c1ccc(-c2ccc(/C=N/NC(=S)Nc3cccc(F)c3)o2)cc1 | 0 | 152* | 9 | 45 | 9 | 72
NC(=S)COc1ccc(Cl)cc1 | 1 | -15 | 5 | -22 | 3 | -2
Cc1ccc(S(=O)(=O)N(C)C)cc1NC(=O)c1ccccc1C(=O)O | -1 | -8 | 2 | -9 | -1 | 4
O=[N+]([O-])c1cccc(-c2ccc(/C=N/NC(=S)NCc3ccco3)o2)c1 | -1 | 8 | 3 | -20 | -8 | 10
COc1ccc(CCNC(=O)c2cccs2)cc1OC | -1 | 11 | -5 | -10 | 2 | 1
Cc1ccc(SC#N)c(N)n1 | 0 | -6 | -9 | 100* | -4 | 2
Cc1ccc(S(=O)(=O)n2nccc2-c2c(C)nc3ccccn23)cc1 | 0 | -8 | 0 | -11 | -1 | 88*
COC(=O)c1cc(OC)c(OC)c(OC)c1NC(=O)c1cccnc1Oc1ccccc1 | 0 | -2 | 2 | -34 | 11 | -6
CSc1cccc(NC(=O)CN2CCN(CC(=O)Nc3cccc(SC)c3)CC2)c1 | 0 | -14 | -6 | 9 | -5 | -2
COc1cccc(/C=C(\C#N)c2ccc([N+](=O)[O-])cc2)c1OC | 1 | 69* | 2 | -5 | -3 | -2
CC(=O)N1CCC(C(=O)O/N=C(\N)c2ccc(Cl)cc2)CC1 | 0 | 126* | 4 | -3 | 11 | 17
Cc1noc(C)c1S(=O)(=O)NCc1cccs1 | -1 | 16 | -5 | -1 | 7 | 19
O=C(NNC(=O)c1cnn(-c2ccc(Cl)cc2)c1C(F)(F)F)C1=Cc2cc(Cl)ccc2OC1 | 0 | 22 | -1 | -8 | 9 | -4
OC(COc1ccc(F)cc1)CN1CCN(Cc2c(F)cccc2Cl)CC1 (stereo unspecified) | 0 | 26 | -6 | 12 | -7 | 4
N#CC(C#N)=NNc1ccc(F)cc1F | 0 | 18 | 10 | 30 | -12 | 105*
Cn1nc(-c2ccc(-c3ccnc(SCC(=O)Nc4ccccc4)n3)s2)cc1C(F)(F)F | -1 | -22 | 4 | -31 | 11 | 15
O=c1ccc([N+](=O)[O-])cn1C1CCCCO1 (stereo unspecified) | -1 | 4 | 2 | -63 | 22 | 94*
CN(C)c1ccc(/C=N/Nc2c(Cl)cncc2Cl)cc1 | 1 | -15 | 3 | 102* | -16 | 35
COC(=O)c1sc(C(F)(F)F)c(-c2ccccc2)c1N | 0 | -5 | -1 | -15 | . | 98*
Cn1c(Sc2ncnc(Sc3nnc(C(F)(F)F)n3C)c2[N+](=O)[O-])nnc1C(F)(F)F | 0 | -3 | 101* | 37 | 4 | -5
COC(=O)c1cnc(NNS(=O)(=O)c2ccc(Cl)cc2)nc1C(F)(F)F | 0 | -9 | 19 | 98* | -2 | -2
SMILES | NOTCH ag | OPRK1 antag MB | Luminol counter | Nox1 inh | TLR4-MyD88 inh | S1P1 ag
COc1cc2ncnc(NNC(=O)c3cccs3)c2cc1OC | -1 | 13 | 2 | 86* | -3 | -3
Cc1nccc(-c2cccc(NN=C(C#N)C#N)c2)n1 | 0 | -1 | 26 | -68 | -3 | 104*
OC(CNCc1ccc(Cl)c(Cl)c1)Cn1ccc2ccccc21 (stereo unspecified) | -1 | -20 | -7 | 4 | -4 | -4
Cc1ncc(CSc2nccc(=O)[nH]2)c(CO)c1O | -1 | 11 | -5 | -24 | 0 | -9
Cc1ncc(CSc2nc3ccc(C(F)(F)F)cc3[nH]2)c(CO)c1O | 0 | 1 | 88* | 4 | -5 | 2
CCOC(=O)c1ccc(N2CC3CCCCN3C2c2cccc(OC)c2O)cc1 (stereo unspecified) | 0 | 60* | 53 | 3 | -1 | 8
CN(C)c1ccc(-n2nnnc2SCc2ccc(Cl)cc2)cc1 | -1 | 59* | 1 | -28 | -11 | -1
O=C1NNC(SCc2ccc(Br)cc2)=Nc2ccccc21 | -1 | 0 | 1 | -30 | -8 | 96*
CCNc1nc2ccc(Cl)cc2nc1NCC | -1 | -1 | -2 | -4 | 2 | -16
O=[N+]([O-])c1ccc2c(c1)OCCOCCOCCOCCO2 | -1 | -1 | -4 | 7 | 0 | 2
Cc1nn(-c2ccccc2)nc1C(=O)NNC(=O)CSCc1cccc2ccccc12 | 0 | -4 | 3 | -45 | 1 | 89*
COc1cc(-c2n[nH]c(=S)n2C2CCCCC2)cc(OC)c1OC | 0 | -5 | 87* | 19 | -13 | -13
O=c1[nH][nH]c(=O)c2ccccc12 | 0 | 4 | 3 | -62 | 2 | -31
CC(=O)n1nccc1-c1c(C)nc2ccccn12 | 0 | -9 | -1 | -34 | -1 | -2
NNC(=O)CNc1ccc(F)cc1 | 0 | 10 | 20 | -71 | -3 | -13
O=C(Oc1cccc2[nH]ccc12)c1ccc(C(F)(F)F)cc1 | -1 | 20 | 0 | 80* | 4 | -7
CC(=O)NNC(=O)c1ccccn1 | 0 | 25 | -6 | 15 | . | -8
COc1ccc(-c2n[nH]c(=S)n2-c2ccccc2Cl)cc1 | -1 | 4 | 13 | -80 | 9 | 14
O=C(CSCc1cccc2ccccc12)NNC(=S)NC1CCCCC1 | . | -27 | 18 | -18 | -1 | -5
COC(=O)c1scc(C#N)c1N/N=C(\C#N)S(=O)(=O)c1cccs1 | 1 | -7 | 2 | -45 | 3 | 34
Fc1ccc(CN2CCCN(Cc3ccc(F)cc3)C2c2csnn2)cc1 | 0 | 5 | -2 | -16 | -1 | -9
CCS(=O)(=O)c1ccc(O)c(NC(=O)c2ccccc2C(=O)O)c1 | 0 | -4 | 10 | 96* | . | -2
Cc1cc(NC(=O)C(=O)NC2CCCCNC2=O)no1 (stereo unspecified) | 0 | 13 | -1 | 0 | 0 | -12
Clc1ccc2nc3c(nc2c1)Nc1ccccc1S3 | . | 90* | 2 | 20 | 43 | 64
COc1cc(-c2n[nH]c(=S)n2-c2ccccc2Cl)cc(OC)c1OC | 0 | 3 | 95* | -8 | -7 | -26
COC(=O)c1sc(SC)c(C#N)c1-c1cccc(C(F)(F)F)c1 | 0 | -19 | -5 | 24 | 2 | 16
CC12CCC(=O)C=C1CCC2=O (stereo unspecified) | -1 | -10 | -5 | 13 | 53* | 3
CNC(=S)N(C)NC(=S)Nc1ccc(OC)c(OC)c1 | 0 | 6 | 31 | 84* | -11 | -9
CN1c2ccsc2C(=O)/C(=N\Nc2cccc(C(F)(F)F)c2)S1(=O)=O | -1 | -4 | 19 | -16 | 11 | 87*
